Source: PubChem BioAssay
In the library only some 3.6% were active in any assay of this set; here they are far more common.
A3A deaminase – APOBEC3A ssDNA deaminase inhibitors, primary screen, selectivity assay for APOBEC3G inhibitor project, biochemical, FAM/TAMRA oligo cleavage fluorescence; hit rate 0.41% among 330,000; inhibition, % at 20 µM; DNA dC->dU-editing enzyme APOBEC-3A (Homo sapiens), P31941; recombinant A3A, FAM/TAMRA ssDNA deamination fluorescence; AID 493011, 2011;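 active = at least 40% inhibition at 20 µM here, with at most 30% in a related deaminase screen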;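 note: plate controls were A3A with DMSO for no effect and wells lacking A3A enzyme for full effect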
Target sequence (P31941 whole entry, looked up): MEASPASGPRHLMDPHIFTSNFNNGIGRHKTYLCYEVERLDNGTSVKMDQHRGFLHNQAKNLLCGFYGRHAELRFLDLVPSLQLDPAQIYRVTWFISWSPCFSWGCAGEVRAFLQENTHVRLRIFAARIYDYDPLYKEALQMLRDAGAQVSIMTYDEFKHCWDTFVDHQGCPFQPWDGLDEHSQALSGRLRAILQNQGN
MITF TRPM1 HTS – activators of MITF-driven TRPM1 promoter reporter, primary screen, cell-based, SK-MEL-5, luciferase, single point. SK-MEL-5 TRPM1-promoter luciferase, 24 h; % of positive control, neutral wells = 0. activation, % at 12.5 µM. hit rate 0.75% among 300,000. AID 588334, 2011;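 active = mean activation of at least 80% with every replicate also reaching 80%; inconclusive = mean reaches 80% but some replicate falls short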;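 note: 0% = neutral control wells and 100% = parthenolide positive control wells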
Wnt act – Wnt/beta-catenin pathway activators, primary screen, cell-based, plate reader, single point. Wnt/beta-catenin reporter cell assay, activator. activation, % at 9.35 µM. hit rate 1.2% among 300,000; in the data active = activation above about 30%, passing the limit was not always enough; inconclusive = no clear call, values can overlap the other calls;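 note: 0% = neutral control wells and 100% = positive control wells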
APOBEC3G inh – APOBEC3G DNA deaminase inhibitors, primary screen, biochemical, fluorescence, single-stranded DNA substrate, uHTS. DNA dC->dU-editing enzyme APOBEC-3G (Homo sapiens), Q9HC16. recombinant A3G, ssDNA deamination FAM/TAMRA fluorescence. inhibition, % at 20 µM. hit rate 0.28% among 330,000;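 active = inhibition of at least 40% at 20 µM, with no more than 30% in the related APOBEC3A deaminase screen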;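 note: plate controls were DMSO wells with A3G for no effect and wells lacking A3G enzyme for full effect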
esBAF inh – Bmi1 luciferase reporter increase in mESCs, primary screen, esBAF inhibitor project, mouse ES cells, Bmi1 luciferase knock-in, single point; reporter increase, % at 12.5 µM; hit rate 2% among 350,000; AID 602393, 2012; 24 h; 100% = twice the neutral-well signal; in the data active = activation above about 40%; inconclusive = no clear call, values can overlap the other calls;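 note: 0% = median of the plate's neutral control wells and 100% = double that signal; a rise in the Bmi1 reporter signal indicates esBAF inhibition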
PHOSPHO1 block – PubChem AID 1565. inhibition, % at 13.3 µM. recombinant PHOSPHO1, absorbance phosphatase assay. hit rate 1.1% among 290,000; in the data active = inhibition above about 60%
Target sequence (Q8TCT1 whole entry, looked up): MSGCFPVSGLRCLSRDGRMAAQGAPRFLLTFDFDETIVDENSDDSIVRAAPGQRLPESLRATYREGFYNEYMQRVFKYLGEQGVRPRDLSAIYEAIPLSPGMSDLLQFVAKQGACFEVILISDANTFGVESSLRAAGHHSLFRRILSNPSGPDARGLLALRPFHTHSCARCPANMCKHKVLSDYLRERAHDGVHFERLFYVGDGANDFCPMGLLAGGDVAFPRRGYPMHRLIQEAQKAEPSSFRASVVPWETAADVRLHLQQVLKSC
esBAF Ring1 qPCR – Ring1 mRNA increase in mouse ESCs, confirmation, esBAF inhibitor project, cell-based, mouse ESC, RT-qPCR, cherry-pick; mouse ESC E14, Ring1 mRNA RT-qPCR fold change; shares compounds with esBAF inh; AID 743176, 2013; fold change at 33 µM; 550 tested, under 10 active;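 active = Ring1 gene expression raised more than 2-fold over untreated cells in both replicates at either tested dose; inconclusive = only one replicate above 2-fold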;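 note: Ring1 transcript normalised to actin housekeeping signal by TaqMan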
esBAF Fgf4 qPCR – Fgf4 mRNA decrease in mouse ESCs, confirmation, esBAF inhibitor project, cell-based, mouse ESC, RT-qPCR, cherry-pick. Fgf4 expression fold change at 33 µM. hit rate 4% among 550. AID 743177, 2013. shares compounds with esBAF inh. mouse ESC E14, Fgf4 mRNA qPCR fold change; stronger effect = lower value;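 active = Fgf4 expression under 0.8 fold of control in both repeat measurements at one or both tested doses; inconclusive = under 0.8 fold in just a single repeat measurement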;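 note: Fgf4 transcript normalised to actin in duplex TaqMan qPCR; cells exposed to compound for 24 h before lysis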
Bmi1 derepress – esBAF inhibition via Bmi1 de-repression, confirmation, cell-based, RT-qPCR, mouse ESC, single point, cherry-pick; shares compounds with esBAF inh; mouse ESE14 ES cells, Bmi1 mRNA qPCR fold; stronger effect = higher value; fold change at 33 µM; 550 tested, under 10 active; AID 743180, 2013;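 active = Bmi1 expression fold change above 6 at either tested concentration, seen in replicate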
A549 tox SP – A549 cell cytotoxicity, cytotoxicity control, plate reader, single point, cherry-pick. shares compounds with esBAF inh. cell viability change % (negative = cytotoxic), % at 25 µM, hits read low. 550 tested, under 10 active. AID 743188, 2013; call rule not given here
HepG2 cytotox SP – HepG2 cell cytotoxicity, cytotoxicity control, plate reader, single point, cherry-pick | shares compounds with esBAF inh | stronger effect = lower value | activity change, negative = inhibition, % at 25 µM | hit rate 4% among 550; in the data active = activity change below about -50%
HEK293 cytotox SP – HEK293 cell cytotoxicity, cytotoxicity control, plate reader, single point, cherry-pick | shares compounds with esBAF inh | activity change, negative = inhibition, % at 25 µM, hits read low | hit rate 3% among 550; in the data active = activity change below about -38%, passing the limit was not always enough
* hit, by the source's call; ? = inconclusive; . = not tested or not shown.

SMILES	A3A deaminase	MITF TRPM1 HTS	Wnt act	APOBEC3G inh	esBAF inh	PHOSPHO1 block	esBAF Ring1 qPCR	esBAF Fgf4 qPCR	Bmi1 derepress	A549 tox SP	HepG2 cytotox SP	HEK293 cytotox SP
N/C(=N\NS(=O)(=O)c1ccccc1)c1ccccn1	-6	2	0	-9	-3	.	.	.	.	.	.	.
CC(=O)Nc1ccc(C(=O)OCc2ccccc2Br)cc1	4	29	8	7	19	15	.	.	.	.	.	.
COc1ccccc1NC(=O)N[C@H]1CC[C@H](CCn2cc(C3(O)CCCC3)nn2)O[C@@H]1CO	.	.	.	.	2	.	.	.	.	.	.	.
CCN(CC)C(=O)OCc1c(-c2ccccc2)ncc2ccccc12	1	102*	?	-2	106*	.	0.92	?	2	-2	-2	-4
Cc1cc2nc(N3CCN(C(=O)c4cccs4)CC3)sc2cc1C	-4	118*	19	-14	62*	.	1.1	?	1.4	-8	24	-11
C(=NN1CCCCCC1)c1ccccc1	.	21	9	.	.	.	.	.	.	.	.	.
Cc1ccc2nc(N/C(=N/S(=O)(=O)c3ccc(F)cc3)c3ccccc3)sc2c1	1	25	2	8	.	1	.	.	.	.	.	.
Oc1ccc(-c2nccc(-c3ccccn3)n2)cc1	-2	101*	24	8	60*	.	1.3	1	1.4	2	9	11
COc1cccc(Nc2cc(C)c3ccccc3n2)c1	-3	61	13	-8	66*	33	1.1	0.88	1.8	-9	-44	-25
C[C@@H]1CN([C@H](C)CO)C(=O)c2cc(NC(=O)Nc3ccccc3)ccc2O[C@@H](C)CCCCO[C@@H]1CN(C)Cc1ccc(C(=O)O)cc1	.	.	.	.	-3	.	.	.	.	.	.	.
CN1CCN(C(=O)[C@H]2[C@H](CO)[C@H]3Cn4c(ccc(C5=CCCC5)c4=O)[C@@H]2N3S(C)(=O)=O)CC1	.	.	.	.	5	.	.	.	.	.	.	.
Clc1ccc(-c2nnc(-c3cccc4ccccc34)o2)cc1	.	26	39*	.	71*	.	1.3	1	1.6	-6	45	-6
COc1cc2ccccc2cc1C(=O)Nc1ccc(Cc2ccncc2)cc1	-2	0	.	-6	-4	14	.	.	.	.	.	.
O=C(NC1CCCCC1)N1CCc2ccccc2C1	8	77	10	9	67*	41	1.1	1	1.9	-7	-26	-11
Cc1cc(C)cc(N(CC(=O)Nc2ccc(-c3nc4ccc(C)cc4s3)cc2)S(C)(=O)=O)c1	-3	58	39*	-4	47*	-12	1	0.92	1.5	-8	-45	-9
C[C@@H]1CCCCO[C@H](CN(C)S(C)(=O)=O)[C@H](C)CN([C@H](C)CO)C(=O)c2cc(N(C)C)ccc2O1	.	.	.	.	-4	.	.	.	.	.	.	.
CNC(=O)c1ccc(-c2cc3onc(-c4ccccc4)c3c(=O)n2C)cc1	3	96*	43*	4	81*	.	0.92	0.88	1.5	-10	15	-2
C[C@H]1CN([C@@H](C)CO)C(=O)c2cccc(NC(=O)NC3CCCCC3)c2O[C@H]1CN(C)Cc1ccc(C(=O)Nc2ccccc2N)cc1	.	.	.	.	-14	.	.	.	.	.	.	.
COc1ccc(-c2sc3ccc(N4CCOCC4)cc3c2-c2ccc(O)cc2)cc1	-2	-9	-1	-4	7	.	.	.	.	.	.	.
Nc1nc(SCc2ccccc2)c2ncn(C3CCCCC3)c2n1	.	39	9	.	85*	.	0.99	0.78*	1.5	1	21	-10
O=C(N/N=C/c1cnc2ccccc2n1)c1cccc(F)c1	-4	49	9	-7	60*	1	1.1	1.1	1.3	4	4	3
COC(=O)c1sc(Nc2ccccc2)nc1C	-3	79	-1	-9	65*	10	1	1.3	1.2	6	-23	-1
O=C(Nc1ccc(N2CCN(C(=O)c3ccccc3)CC2)cc1)c1cccnc1	-2	2	-2	-10	-2	30	.	.	.	.	.	.
C/C(=N\O)c1ccc2c3ccccc3n(C)c2c1	-2	23	4	-5	58*	-5	1.2	0.98	1	-13	3	-10
O=C(NCC(c1ccc(F)cc1)N1CCOCC1)c1cccc(Br)c1 (stereo not drawn)	2	7	-2	-9	.	20	.	.	.	.	.	.
SMILES	A3A deaminase	MITF TRPM1 HTS	Wnt act	APOBEC3G inh	esBAF inh	PHOSPHO1 block	esBAF Ring1 qPCR	esBAF Fgf4 qPCR	Bmi1 derepress	A549 tox SP	HepG2 cytotox SP	HEK293 cytotox SP
Nc1ccc2nc(-c3ccc(-c4nc5ccc(N)cc5[nH]4)cc3)[nH]c2c1	12	.	5	14	.	27	.	.	.	.	.	.
O=C(CCN1CCCCC1)N[C@H]1CC[C@@H](CCn2cc(-c3ccc(F)cc3)nn2)O[C@@H]1CO	.	.	.	.	0	.	.	.	.	.	.	.
CO[C@H]1CN(C)C(=O)c2cc(NS(=O)(=O)c3cn(C)cn3)ccc2OC[C@@H](C)N(CCC(F)(F)F)C[C@H]1C	.	.	.	.	-1	.	.	.	.	.	.	.
Nc1ccc2c(c1)C(=O)c1ccc(N)cc1-2	.	32	-2	.	76*	.	1.2	0.94	1.7	0	-3	6
O=C(Cc1ccccc1)N1C[C@H]2[C@@H](c3ccccc31)[C@@H](CO)N2C(=O)Nc1ccc(F)cc1	.	.	.	.	-3	.	.	.	.	.	.	.
O=C(N[C@H]1CC[C@H](CCNS(=O)(=O)Cc2ccccc2)O[C@H]1CO)c1ccccc1F	.	.	.	.	-1	.	.	.	.	.	.	.
CS(=O)(=O)c1ccccc1C(=O)Nc1ccc(-c2nc3ccccc3o2)cc1	-3	72	22	-5	67*	31	1.2	1.1	2.2	-6	0	4
CCN(CC)C(=O)c1ncn2c1C(=O)NC[C@H]2C	.	.	-2	.	.	.	.	.	.	.	.	.
Nc1cc(OCc2ccccc2)ccc1OCc1ccccc1	.	62	-3	.	83*	.	1.1	?	1.6	-15	-17	-10
